These results are taken from PubChem BioAssay (Tox21).

Values without a mark were called inactive. Records with an inconclusive call do not appear. The source made the active and inactive calls. Unless noted, the call rests on the fitted dose curve; in most records, active means well fitted curve in the direction sought with a large enough effect in the repeat runs; inconclusive means weak or mixed curves; inactive means no such curve, though single readings can be large; an effect the other way counts as inactive or inconclusive.

Test [1] can be described thus: qHTS assay to identify small molecule agonists of the TGF-beta/Smad signaling pathway - cell viability counter screen (AID 1346829). Further: top concentration of the series differs between compounds; nearly all actives have a fitted effect of over 45% in size. The method in brief: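 Tox21 qHTS format: SBE-bla HEK 293T cells treated with DMSO-dissolved compounds for 5 hr; CellTiter-Glo luminescence after 30 min at room temperature.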
A short description of test [2]: qHTS assay to identify small molecule agonists of the TGF-beta/Smad signaling pathway (AID 1346859; active means well fitted activation curve with a large enough effect in the signal ratio in the repeat runs, not every such curve was filed as active; the % refers to the signal ratio; further: series mostly up to about 77 µM). The method in brief: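 Stable Smad binding element-beta-lactamase HEK 293T cells; 5 hr compound exposure at 37 C under 5% CO2; 2 hr room-temperature substrate step; fluorescence excited at 405 nm, collected at 460 nm and 530 nm.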
A general note: qHTS replaces the single test concentration by a dilution series.

Test [3] concerns the target Thyrotropin-releasing hormone receptor (Homo sapiens) (UniProt P34981). Briefly: qHTS assay to identify small molecule antagonists of the thyrotropin-releasing hormone receptor (TRHR) signaling pathway (AID 1346877; active means well fitted inhibition curve with a large enough effect in the repeat runs, not every such curve was filed as active; further: series mostly up to about 51 µM). The method in brief:
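Overnight-plated (18 h, 37 °C) HEK293 cells expressing TRHR were dye-loaded 2 h, treated with compound, then stimulated with TRH at 1 nM final. Fluorescence intensity was captured every second for 3 min.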

Test [4] has the same target. Briefly: qHTS assay to identify small molecule agonists of the thyrotropin-releasing hormone receptor (TRHR) signaling pathway (AID 1346891; calls by dose curve;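 further: HEK293 cells expressing TRHR with calcium dye readout; series mostly up to about 58 µM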). The method in brief:
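In 1536-format, 1500 TRHR-Hek293 cells per well grew 18 h, took up calcium dye for 2 h at 37 °C, received compound, and were read kinetically; 15-point titrations, triplicates.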

A short description of test [5]: Human pregnane X receptor (PXR) small molecule agonists, qHTS cell viability counter screen (AID 1346977). Further: nearly all actives have a fitted effect of over 50% in size. The essentials:
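Readout is CellTiter-Fluor fluorescence from PXR-Luc HepG2 cells. Plated cells rested 5hr, then were treated with compounds for 24hr at 37C and 5% CO2, with reagent present during the last hour.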

A short description of test [6]: Caspase-3/7 induction in HepG2 cells by small molecules, qHTS assay (AID 1346978). Further: nearly all actives have a fitted effect of over 15% in size. The essentials: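 Caspase-3/7 induction was measured by Caspase-Glo 3/7 luminescence (30 min, room temperature) after a 17 hr compound exposure of wild-type HepG2 cells seeded at 2,000 per well and pre-incubated 5 hr.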
Test [7] in a line: Caspase-3/7 induction in CHO-K1 cells by small molecules, qHTS cell viability counter screen (AID 1346979). Further: nearly all actives have a fitted effect of over 35% in size. The essentials: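 To flag cytotoxic compounds, treated CHO-K1 wild-type cells were given CellTiter-Fluor at 16hr and read fluorescently after 1hr at 37C; the caspase-3/7 luminescence was measured in these same wells.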
The nature of test [8]: Caspase-3/7 induction in CHO-K1 cells by small molecules, qHTS assay (AID 1346980). Further: nearly all actives have a fitted effect of over 15% in size. The essentials:
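Luminescent Caspase-Glo 3/7 read (30min, room temperature) quantified apoptosis induction. Cells were wild-type CHO-K1, treated with compound for 17hr at 37 C and 5% CO2.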

Test [9] is described as follows: Caspase-3/7 induction in HepG2 cells by small molecules, qHTS cell viability counter screen (AID 1346981). Further: series mostly up to about 92 µM; nearly all actives have a fitted effect of over 30% in size. The method in brief: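 Treatment of HepG2 cells with DMSO-delivered compounds ran 16 hr at 37 C following a 5-hr pre-incubation of 2,000 cells/well. CellTiter-Fluor fluorescence, read after 1 hr, served as the viability measure in a qHTS format.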
Test [10] has as its target Nuclear receptor subfamily 1 group I member 2 (Homo sapiens) (UniProt O75469). Briefly: Human pregnane X receptor (PXR) small molecule agonists, qHTS assay (AID 1346982). Further: nearly all actives have a fitted effect of over 35% in size. Further: potency means the concentration at half of the fitted maximal effect. The essentials:
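Stable HepG2 line reporting PXR-mediated CYP3A4 expression via luciferase. Treatment: 24 hr with compounds in DMSO at 37 C. Detection: ONE-Glo luminescence.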

Test [11] deals with Cytochrome P450 2D6 (Homo sapiens) (UniProt P10635). Kind of test: Cytochrome P450 Family 2 Subfamily D Member 6 (CYP2D6) small molecule antagonists: luciferase reporter qHTS assay (AID 1671196). Further: series mostly up to about 120 µM; nearly all actives have a fitted effect of over 50% in size. The essentials: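 Chemicals tested for interference with CYP2D6 activity; proluciferin substrate, NADPH regeneration, 1 h at room temperature, luminescent detection.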
Cytochrome P450 2D6 (Homo sapiens), sequence (P10635 whole entry, looked up): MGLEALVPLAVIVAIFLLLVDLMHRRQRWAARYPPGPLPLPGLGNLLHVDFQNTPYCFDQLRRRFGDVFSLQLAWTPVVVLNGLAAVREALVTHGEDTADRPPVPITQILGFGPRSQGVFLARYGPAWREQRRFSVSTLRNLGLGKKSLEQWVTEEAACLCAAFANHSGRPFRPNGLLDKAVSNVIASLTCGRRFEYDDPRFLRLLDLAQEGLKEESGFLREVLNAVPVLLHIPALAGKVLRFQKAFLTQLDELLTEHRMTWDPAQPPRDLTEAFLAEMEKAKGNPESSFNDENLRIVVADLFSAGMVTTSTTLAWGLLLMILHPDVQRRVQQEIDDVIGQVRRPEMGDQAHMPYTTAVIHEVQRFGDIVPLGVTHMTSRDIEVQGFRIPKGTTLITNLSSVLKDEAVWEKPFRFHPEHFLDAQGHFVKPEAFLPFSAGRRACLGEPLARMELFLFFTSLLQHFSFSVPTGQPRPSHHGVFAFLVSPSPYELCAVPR
For orientation: Reporter assays use an easily measured gene product as a stand-in for the process of interest.

Test [12] deals with Cytochrome P450 2C19 (Homo sapiens) (UniProt P33261). Kind of test: Cytochrome P450 Family 2 Subfamily C Member 19 (CYP2C19) small molecule antagonists: luciferase reporter qHTS assay (AID 1671197). Further: nearly all actives have a fitted effect of over 65% in size. Further: potency means the concentration at half of the fitted maximal effect. The method in brief: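 Relative luminescence units recorded 20 min after the detection reagent stopped a 1 h, 37C CYP2C19 reaction on proluciferin substrate, which was started by NADPH regeneration following 10 min room-temperature compound preincubation; ketoconazole positive control.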
Cytochrome P450 2C19 (Homo sapiens), sequence (P33261 whole entry, looked up): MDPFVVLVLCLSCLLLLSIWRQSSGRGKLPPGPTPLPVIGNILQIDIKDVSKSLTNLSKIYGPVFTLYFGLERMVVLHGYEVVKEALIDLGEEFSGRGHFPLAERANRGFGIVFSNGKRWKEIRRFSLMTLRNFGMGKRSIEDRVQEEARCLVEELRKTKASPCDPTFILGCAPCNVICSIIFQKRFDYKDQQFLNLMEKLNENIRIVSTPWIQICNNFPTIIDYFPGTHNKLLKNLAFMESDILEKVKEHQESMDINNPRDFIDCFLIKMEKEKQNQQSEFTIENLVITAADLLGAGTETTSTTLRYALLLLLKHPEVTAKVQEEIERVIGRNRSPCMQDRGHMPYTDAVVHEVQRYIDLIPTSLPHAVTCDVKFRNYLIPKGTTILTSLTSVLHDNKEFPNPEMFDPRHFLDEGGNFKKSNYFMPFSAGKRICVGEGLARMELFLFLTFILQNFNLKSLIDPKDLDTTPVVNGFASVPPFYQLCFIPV

For test [13], the target named is Cytochrome P450 1A2 (Homo sapiens) (UniProt P05177). Kind of test: Cytochrome P450 Family 1 Subfamily A Member 2 (CYP1A2) small molecule antagonists: luciferase reporter qHTS assay (AID 1671199). Further: nearly all actives have a fitted effect of over 50% in size. Further: potency means the concentration at half of the fitted maximal effect. The method in brief:
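Read-out is luminescence from luciferin detection reagent (20 min) proportional to CYP1A2 activity; compounds in DMSO preincubated 10 min with enzyme and proluciferin substrate, then NADPH regeneration solution, 1 h, room temperature.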

For test [14], the target named is Voltage-gated inwardly rectifying potassium channel KCNH2 (Homo sapiens) (UniProt Q12809). Briefly: Human Ether-a-go-go-Related Gene (hERG) channel small molecule antagonists: fluorescence cell-based qHTS assay (AID 1671200).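 Further: hERG-expressing U2OS cells given a thallium stimulus after FluxOR II dye loading; series mostly up to about 77 µM; nearly all actives have a fitted effect of over 50% in size.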 The method in brief: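 Measured: Tl+ flux via fluorescence (480/540 nm) in hERG-expressing U2OS cells after 1 h dye loading at room temperature.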
Voltage-gated inwardly rectifying potassium channel KCNH2 (Homo sapiens), sequence (Q12809 whole entry, looked up): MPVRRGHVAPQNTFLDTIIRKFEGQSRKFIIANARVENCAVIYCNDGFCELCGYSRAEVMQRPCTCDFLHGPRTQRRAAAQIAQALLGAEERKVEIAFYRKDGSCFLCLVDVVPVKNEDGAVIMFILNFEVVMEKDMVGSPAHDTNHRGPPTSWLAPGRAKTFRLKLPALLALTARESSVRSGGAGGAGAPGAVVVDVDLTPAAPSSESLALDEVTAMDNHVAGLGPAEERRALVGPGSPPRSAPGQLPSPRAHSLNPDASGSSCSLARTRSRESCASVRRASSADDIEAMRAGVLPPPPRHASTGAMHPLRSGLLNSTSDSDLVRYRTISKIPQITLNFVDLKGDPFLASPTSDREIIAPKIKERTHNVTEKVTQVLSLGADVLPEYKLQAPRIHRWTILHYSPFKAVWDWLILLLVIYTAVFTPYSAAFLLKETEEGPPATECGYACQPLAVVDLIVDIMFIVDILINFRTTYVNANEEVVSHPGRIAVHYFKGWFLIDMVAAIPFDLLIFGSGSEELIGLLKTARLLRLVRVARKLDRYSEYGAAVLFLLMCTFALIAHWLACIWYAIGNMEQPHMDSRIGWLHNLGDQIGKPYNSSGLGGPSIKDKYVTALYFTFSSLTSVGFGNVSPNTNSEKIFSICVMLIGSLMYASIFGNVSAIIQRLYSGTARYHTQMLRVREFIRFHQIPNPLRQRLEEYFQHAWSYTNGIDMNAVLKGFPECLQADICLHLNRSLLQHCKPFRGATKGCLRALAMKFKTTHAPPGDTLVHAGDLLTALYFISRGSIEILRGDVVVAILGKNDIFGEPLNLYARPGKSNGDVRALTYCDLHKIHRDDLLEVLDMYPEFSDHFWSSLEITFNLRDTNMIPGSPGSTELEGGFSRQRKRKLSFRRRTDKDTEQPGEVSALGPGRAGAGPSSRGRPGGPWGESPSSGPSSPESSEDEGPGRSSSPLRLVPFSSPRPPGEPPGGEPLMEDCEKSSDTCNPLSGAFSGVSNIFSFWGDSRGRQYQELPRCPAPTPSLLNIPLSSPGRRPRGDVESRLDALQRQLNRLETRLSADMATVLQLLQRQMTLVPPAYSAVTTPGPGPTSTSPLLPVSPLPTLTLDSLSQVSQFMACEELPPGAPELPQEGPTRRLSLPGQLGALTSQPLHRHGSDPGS
Background: hERG is a cardiac potassium channel; its block is linked to QT prolongation.

Test [15] has as its target Cytochrome P450 3A4 (Homo sapiens) (UniProt P08684). Kind of test: Cytochrome P450 Family 3 Subfamily A Member 4 (CYP3A4) small molecule antagonists: luciferase reporter qHTS assay (AID 1671201). The method in brief:
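Setup: enzyme-substrate mix, compound pin transfer, 10 min RT. Reaction: NADPH regeneration solution, 1 h RT. Readout: detection reagent stops turnover, luminescence measured after 20 min, expressed in relative luminescence units.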

Test [16] deals with Cytochrome P450 2C9 (Homo sapiens) (UniProt P11712). Kind of test: Cytochrome P450 Family 2 Subfamily C Member 9 (CYP2C9) small molecule antagonists: luciferase reporter qHTS assay (AID 1671198). The essentials: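 Enzyme-substrate mix preincubated with compound 10 min at room temperature; reaction started with NADPH regeneration solution, 1 h 37C. Luminescent luciferin product read after 20 min detection reagent.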
Cytochrome P450 2C9 (Homo sapiens), sequence (P11712 whole entry, looked up): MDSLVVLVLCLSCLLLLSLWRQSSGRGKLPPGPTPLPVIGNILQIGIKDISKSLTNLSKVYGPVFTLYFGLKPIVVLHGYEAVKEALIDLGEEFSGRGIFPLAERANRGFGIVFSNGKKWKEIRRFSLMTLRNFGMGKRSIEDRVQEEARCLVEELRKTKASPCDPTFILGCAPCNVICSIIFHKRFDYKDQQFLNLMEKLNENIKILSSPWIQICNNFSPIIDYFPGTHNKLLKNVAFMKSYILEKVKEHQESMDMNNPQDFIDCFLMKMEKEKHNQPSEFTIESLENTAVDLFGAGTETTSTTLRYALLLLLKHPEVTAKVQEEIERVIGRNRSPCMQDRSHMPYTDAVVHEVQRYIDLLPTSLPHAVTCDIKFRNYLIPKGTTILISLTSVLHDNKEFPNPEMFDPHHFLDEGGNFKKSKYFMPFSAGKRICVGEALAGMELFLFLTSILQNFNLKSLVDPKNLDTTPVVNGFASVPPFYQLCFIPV

Thyrotropin-releasing hormone receptor (Homo sapiens), sequence (P34981 whole entry, looked up): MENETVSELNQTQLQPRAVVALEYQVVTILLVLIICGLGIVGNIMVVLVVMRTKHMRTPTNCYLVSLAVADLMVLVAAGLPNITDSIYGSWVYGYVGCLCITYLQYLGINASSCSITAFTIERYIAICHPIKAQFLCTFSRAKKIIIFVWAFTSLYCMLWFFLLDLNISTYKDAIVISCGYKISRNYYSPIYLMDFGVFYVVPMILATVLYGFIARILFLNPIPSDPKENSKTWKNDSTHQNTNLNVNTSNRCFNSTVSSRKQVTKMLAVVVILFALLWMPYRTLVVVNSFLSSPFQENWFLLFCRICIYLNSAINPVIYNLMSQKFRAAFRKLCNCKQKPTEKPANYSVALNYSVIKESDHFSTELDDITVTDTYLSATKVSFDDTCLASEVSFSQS
Nuclear receptor subfamily 1 group I member 2 (Homo sapiens), sequence (O75469 whole entry, looked up): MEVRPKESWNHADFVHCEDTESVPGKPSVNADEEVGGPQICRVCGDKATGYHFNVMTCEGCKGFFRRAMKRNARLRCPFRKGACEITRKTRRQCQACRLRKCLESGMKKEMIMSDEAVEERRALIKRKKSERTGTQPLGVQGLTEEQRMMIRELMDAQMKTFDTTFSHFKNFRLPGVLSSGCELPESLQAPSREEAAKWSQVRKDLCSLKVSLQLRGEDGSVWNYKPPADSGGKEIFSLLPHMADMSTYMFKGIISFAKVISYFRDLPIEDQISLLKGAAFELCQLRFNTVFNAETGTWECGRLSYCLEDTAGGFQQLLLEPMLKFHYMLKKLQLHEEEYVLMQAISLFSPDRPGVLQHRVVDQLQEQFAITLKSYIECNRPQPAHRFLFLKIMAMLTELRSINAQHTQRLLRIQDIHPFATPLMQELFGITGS
Cytochrome P450 1A2 (Homo sapiens), sequence (P05177 whole entry, looked up): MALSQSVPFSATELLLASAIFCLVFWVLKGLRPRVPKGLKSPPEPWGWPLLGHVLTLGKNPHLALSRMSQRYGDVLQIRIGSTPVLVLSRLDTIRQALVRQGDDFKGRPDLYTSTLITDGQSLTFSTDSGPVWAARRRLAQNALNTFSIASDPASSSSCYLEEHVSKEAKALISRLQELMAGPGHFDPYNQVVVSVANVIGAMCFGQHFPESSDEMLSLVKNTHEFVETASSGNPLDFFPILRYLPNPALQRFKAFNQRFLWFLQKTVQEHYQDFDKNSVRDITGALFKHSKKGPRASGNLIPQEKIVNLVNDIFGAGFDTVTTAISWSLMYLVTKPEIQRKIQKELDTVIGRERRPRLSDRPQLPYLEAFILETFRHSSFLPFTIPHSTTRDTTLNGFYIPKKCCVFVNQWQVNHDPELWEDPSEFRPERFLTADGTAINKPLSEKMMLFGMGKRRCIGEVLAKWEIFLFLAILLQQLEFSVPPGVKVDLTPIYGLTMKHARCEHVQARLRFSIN
Cytochrome P450 3A4 (Homo sapiens), sequence (P08684 whole entry, looked up): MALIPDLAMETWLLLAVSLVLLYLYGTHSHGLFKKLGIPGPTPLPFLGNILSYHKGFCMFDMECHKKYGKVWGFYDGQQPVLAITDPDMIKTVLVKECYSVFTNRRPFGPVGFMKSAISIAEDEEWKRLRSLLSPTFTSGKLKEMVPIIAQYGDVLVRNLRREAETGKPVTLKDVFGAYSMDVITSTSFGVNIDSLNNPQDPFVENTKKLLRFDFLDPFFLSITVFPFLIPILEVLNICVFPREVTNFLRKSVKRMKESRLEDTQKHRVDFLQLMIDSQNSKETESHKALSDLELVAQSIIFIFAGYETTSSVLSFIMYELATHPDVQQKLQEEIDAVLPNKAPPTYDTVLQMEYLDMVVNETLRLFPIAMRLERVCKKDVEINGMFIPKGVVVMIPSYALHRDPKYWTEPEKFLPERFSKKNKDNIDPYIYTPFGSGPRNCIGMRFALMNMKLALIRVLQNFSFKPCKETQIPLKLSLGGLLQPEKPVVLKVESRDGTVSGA

For the compound `O=S(=O)(O)SSS(=O)(=O)O`, the result in test [1], in [2], in test [3], in [4], in test [6] and in test [8] was inactive. Also, the Potency entry in [5], in test [7], in test [9], in [10], in test [11] and in test [14] was “inactive” in each case. In test [15], the Potency result is “inactive”. Moreover, the Potency was 35.6 µM (active) in [12] and 44.8 µM (active) in [13].

On to `O=C1OC(=O)c2ccccc21`, for which the compound was called inactive in [1], in [2], in test [3], in [4], in test [6] and in test [8]. Also, the Potency entry in test [5], in test [7], in [9], in test [10], in test [11] and in [12] was “inactive” throughout. Also, the Potency entry in test [16], in test [13], in test [14] and in test [15] was “inactive” in each case.

As for `CCCCC(=O)N(C)C`, the compound was classed as inactive in [1], in test [2], in test [3], in [4], in test [6] and in [8]. For the same compound, the Potency result in test [5], in test [7], in [9], in [10], in test [11] and in [12] was “inactive” in each case. Besides, the Potency entry in test [16], in [13], in [14] and in test [15] was “inactive” each time.

For the compound `CCN1CN(CC)CN(CC)C1`, the call in test [1], in test [2], in test [3], in test [4], in [6] and in test [8] was inactive. Moreover, the Potency entry in [5], in test [7], in test [9], in test [10], in test [11] and in [12] was “inactive” throughout. The Potency entry in test [16], in test [13], in test [14] and in test [15] was “inactive” in each case.

Turning to `CCCCCC1CCCC(=O)O1` (configuration not stated), the result in test [1], in test [2], in test [3], in test [4], in test [6] and in [8] was inactive. The Potency result in test [5], in test [7], in test [9], in test [10], in test [11] and in test [16] was “inactive” in each case. Besides, in test [14], the Potency entry was “inactive”. For the same compound, the Potency in test [12] was 79.6 µM (active).

Consider `Nc1ccc(C(=O)OCC(O)CO)cc1` (configuration not stated), for which the call in test [1], in test [2], in [3], in test [4], in [6] and in [8] was inactive. Further, the Potency result in [5], in [7], in test [9], in test [10], in test [11] and in [14] was “inactive” throughout. Besides, the Potency in [12] is 17.4 µM (active); in [13] it was 15.5 µM (active).

As to `CC(Cl)COP(=O)(OCC(C)Cl)OCC(C)Cl` (configuration not stated), the compound was called inactive in test [1], in [2], in test [3], in test [4], in [6] and in [8]. Moreover, the Potency entry in [5], in test [7], in [9], in [11], in test [14] and in [15] was “inactive” in each case. In addition, the figures for the Potency in [10], in test [12] and in test [13] were 13.6 µM (active), 19.9 µM (active) and 22.3 µM (active), respectively.

For the compound `Nc1cc(S(=O)(=O)O)ccc1S(=O)(=O)O`, the call in test [1], in test [2], in [3], in test [4], in test [6] and in [8] was inactive. In addition, the Potency result in [5], in test [7], in test [9], in test [10], in test [11] and in test [12] was “inactive” in each case. The Potency entry in test [16], in test [13], in [14] and in test [15] was “inactive” throughout.
